# High-throughput results from PubChem BioAssay.
# PINK1 expr mod – PINK1 expression modulation. PINK1 immunofluorescence, high-content cytometry, 24 h. Potency, µM (doses to about 76.6 µM), inactives show at the highest dose activation (PINK1 increase), actives largely listed as activators. 410,000 compounds, 0.2% hits; active means well fitted activation curve with a large enough effect; inconclusive means small, poorly fitted or top-dose-only effect; cell line not stated here; further: potency means the concentration at half of the fitted maximal effect; % of control where 0% means no effect; nearly all actives have a fitted effect of over 65% in size
#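 Stable cell line treated 24 h with compounds at 5 concentrations (CCCP controls), then fixed and immunostained for PINK1 plus nuclear and cell stains; PINK1 immunofluorescence quantified by laser-scanning microplate cytometry.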
# B2AR arrestin – agonists driving beta-arrestin recruitment to human beta2-adrenergic receptor | beta-arrestin recruitment to beta2AR, cell-based reporter | Potency, µM (top dose mostly 46.1 µM), without a hit: at the top dose activation, usual class: activators | 330,000 compounds, 0.02% hits;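 further: potency means the concentration at half of the fitted maximal effect; 0% = DMSO controls and full agonism = EC100 isoproterenol or metaproterenol; nearly all actives have a fitted effect of over 65% in size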
# Epigenetic reg – regulators of epigenetic silencing causing reporter derepression in mouse cells; murine LDR cells, GFP reporter derepression, 30 h; Potency, µM (doses to about 53.9 µM), for inactives: at the highest dose GFP activation, hits mostly activators; 280,000 compounds, 0.2% hits; further: potency means the concentration at half of the fitted maximal effect; % of control where 0% means no effect; nearly all actives have a fitted effect of over 60% in size
#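 GFP-positive cell count by laser-scanning cytometry (objects 20–120 um) after 30 h, 37 C compound exposure of murine LDR cells; reporter is CMV-GFP integrated at a silenced locus, inducible by HDAC or DNMT inhibitors.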
# PKM2 activator – activators of human pyruvate kinase M2; purified PKM2, Kinase-Glo ATP luminescence, activation; response scale: 0% is enzyme alone, no compound; P14618; Potency, µM (series often up to 57.5 µM), without a hit: at the highest dose activation, hits mostly activators; 260,000 compounds, 0.34% hits; further: potency means the concentration at half of the fitted maximal effect; on the % scale 0 is the no-effect control and ±100 the full control effect; nearly all actives have a fitted effect of over 55% in size
# Target sequence (P14618 whole entry, looked up): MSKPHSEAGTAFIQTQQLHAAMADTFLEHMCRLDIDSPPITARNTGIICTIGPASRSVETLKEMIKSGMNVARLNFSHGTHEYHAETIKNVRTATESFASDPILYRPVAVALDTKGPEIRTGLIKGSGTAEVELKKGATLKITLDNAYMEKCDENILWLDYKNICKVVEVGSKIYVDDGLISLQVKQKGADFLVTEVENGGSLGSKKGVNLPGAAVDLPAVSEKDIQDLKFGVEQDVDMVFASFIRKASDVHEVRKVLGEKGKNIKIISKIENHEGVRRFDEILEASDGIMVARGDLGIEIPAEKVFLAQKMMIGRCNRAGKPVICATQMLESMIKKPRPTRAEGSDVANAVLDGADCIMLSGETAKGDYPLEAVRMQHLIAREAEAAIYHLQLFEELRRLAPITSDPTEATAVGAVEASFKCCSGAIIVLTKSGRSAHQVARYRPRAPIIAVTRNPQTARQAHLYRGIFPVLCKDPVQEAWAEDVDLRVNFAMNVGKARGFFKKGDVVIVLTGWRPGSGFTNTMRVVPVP
#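 hPK-M2, >95% pure; 0.1 mM ADP / 0.5 mM PEP final; imidazole pH7.2 buffer w/ 7 mM MgCl2, 50 mM KCl; 1 h RT; Kinase-Glo lum. Intermediate enzyme activity for dual inhibitor/activator qHTS.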
# IL2 activator – activators of IL-2 | IL-2 activation reporter assay, cell-based qHTS; stimulated with anti-CD3/CD4/CD28 beads; in transgenic mouse T cells | activation, % (series mostly up to about 46 µM) | 360,000 compounds, 0.065% hits; in the data active means activation above about 50%; inconclusive means mostly about 30% to 49%; further: 0% is about no effect
#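 Screening format: compound pinned onto unstimulated transgenic mouse T cells, 60 min incubation, then anti-CD3/anti-CD4/anti-CD28 bead stimulation for 18 hours at 37 degrees C, followed by EGFP and DsRed detection.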
# HeLa tox – reduces HeLa cell viability in PKM2 activator counter-screen | shares compounds with PKM2 activator | HeLa viability, CellTiter-Glo ATP luminescence, 24 h | activity change, negative = cytotoxicity, % at 57.5 µM | 230 tested, under 10 active | AID 1898; further: % of control where 0% means no effect
# Numbers without * were called inactive; ? = inconclusive; / = no result given; [ ] = dose if it differs, or a comment. Hits are enriched below; roughly 0.58% of the tested compounds scored in any of these assays. Unless noted, the call rests on the fitted dose curve; in most records, active means well fitted curve in the direction sought with a large enough effect; inconclusive means small, poorly fitted or top-dose-only effect, or another doubt; inactive means no such curve, though single readings can be large; an effect the other way counts as inactive or inconclusive.
SMILES,PINK1 expr mod,B2AR arrestin,Epigenetic reg,PKM2 activator,IL2 activator,HeLa tox
CCOc1ccc(NC(=S)NNc2ccnc3cc(Cl)ccc23)cc1,?,-1%,-1%,-9%,-1,/
Cc1ccccc1-c1ccc(CN2CCc3nnc(CNC(=O)c4ccccn4)n3CC2)cc1,2%,/,/,/,/,/
COc1ccc(C2Nc3ccccc3C(=O)N2Cc2ccco2)cc1COc1c(C)cccc1C (centres undefined),1%,/,/,/,/,/
Cc1cnc(C)c(-c2cc(F)cc3c2OC(CNC(=O)c2cc(Cl)ccc2F)C3)n1 (centres undefined),1%,/,/,/,/,/
Cc1cc2c(s1)c1cnn(Cc3cccc(F)c3F)c(=O)c1n2C,/,/,/,/,/,-8
O=C(Nc1ccc2c(c1)OCCO2)c1ccc(Br)c(S(=O)(=O)N2CCOCC2)c1,1%,0%,-7%,0%,0,/
Cc1ccc(CNc2ncnc3sc(C(=O)N4CCCC(C(N)=O)C4)c(C)c23)o1 (centres undefined),0%,/,/,/,/,/
CC1(C)CC2CC(C)(CN2S(=O)(=O)c2ccc(C(=O)Nc3ccc(S(=O)(=O)N4CCOCC4)cc3)cc2)C1 (centres undefined),1%,-3%,0%,-7%,-3,/
CCn1c(SCC(=O)Nc2cccc(O)c2)nc2c1c(=O)n(C)c(=O)n2C,9%,0%,/,1.1µM*,0,-5
Cc1ncsc1CCC(=O)N1CCCC(c2nc(-c3ccncc3)ncc2-c2ccccc2)C1 (centres undefined),-1%,/,/,/,/,/
COCCCN(C(=O)c1cc2c(s1)CCC2)c1c(N)n(Cc2ccccc2)c(=O)[nH]c1=O,-2%,0%,-2%,13%,-3,/
Cc1ccc2nc(Cn3cc(C(F)(F)F)ccc3=O)cc(=O)n2c1,0%,0%,-3%,5%,1,/
CC(=O)N1N=C(c2cccc(NS(C)(=O)=O)c2)CC1c1cccs1 (centres undefined),-1%,0%,0%,?,0,/
COc1ccc(CN2C[C@H](Sc3nc4ccccc4[nH]3)C[C@H]2C(=O)N(C)C)c2ccccc12,1%,/,/,/,/,/
O=c1[nH]c(Cn2nnc(-c3ccccc3)n2)nc2scc(-c3ccccc3)c12,5%,7%,-1%,14µM*,-2,-20
CCc1cc(C(=O)NCC2Cc3cc(C)cc(-c4cc(C(C)=O)ccc4F)c3O2)n(C)n1 (centres undefined),2%,/,/,/,/,/
O=C(c1ccc2c(=O)n(Cc3ccco3)c(=S)[nH]c2c1)N1CCN(Cc2ccccc2)CC1,5%[38.3 µM],4%,-2%,0.63µM*,-1,-2
COc1ccc(Br)cc1S(=O)(=O)Nc1ncccc1C,2%,0%,-1%,6.3µM*,0,0
Cc1ccc(NS(=O)(=O)c2ccc3c(c2)CCC(=O)N3)cc1C,0%,0%,1%,0.79µM*,0,?
O=C(Nc1ccc(NC(=O)c2cccc([N+](=O)[O-])c2)cc1)c1cccc([N+](=O)[O-])c1,4%,0%,/,9%,-1,/
Cc1ccc(NC(=O)Cn2sc3nc(C)cc(C)c3c2=O)c(Cl)c1,0%,0%,10%,3.5µM*,0,?
Cc1ccc(S(=O)(=O)N2CCN(c3ccc([N+](=O)[O-])c(Sc4nncn4C)c3)CC2)cc1,0%,0%,1%,0.2µM*,-1,1
Cc1ccc2c(c1)CN(CCNC(=O)C(C)Oc1ccccc1)CC(C)O2 (centres undefined),-1%,/,/,/,/,/
CC(C)NC(=O)c1cn(C2CCC(NC(=O)C(C)(C)C)CC2)nn1 (centres undefined),0%,/,/,/,/,/
COc1ccc2c(/C=C/c3cc[n+](C)cc3)c[nH]c2c1,?,0%,/,/,28,/
SMILES,PINK1 expr mod,B2AR arrestin,Epigenetic reg,PKM2 activator,IL2 activator,HeLa tox
O=C(CCCn1c(=S)[nH]c2cc3c(cc2c1=O)OCO3)NC1CC1,-2%,0%,1%,2.8µM*,-2,-5
Cc1cc2c(s1)c1cnn(Cc3ccc(C(F)(F)F)cc3F)c(=O)c1n2C,/,/,/,/,/,18
O=C1CCc2cc(S(=O)(=O)Nc3cccc(Cl)c3)ccc2N1,3%,/,/,/,-1,/
CC(C)(CO)NC(=O)c1cnn(-c2nccc(-c3ccc4c(c3)OCO4)n2)c1C1CC1,0%,/,/,/,/,/
Cc1ccc(CNc2nc(CN3CCSCC3)nc3ccccc23)o1,0%,/,/,/,/,/
COC(=O)c1[nH]c2ccccc2c1NS(=O)(=O)c1ccc(F)c(C)c1,0%,0%,-1%,10µM*,-1,-10
CCOC(=O)c1c(-c2ccccc2)csc1NC(=O)CSc1ccccc1,0%,0%,0%,-17%,-3,/
COc1ccc(C(=O)/C=C/C(=O)N(CC(=O)NC2CCCCC2)Cc2ccccc2)c(O)c1,0%,0%,3%,3.5µM*,0,?
Cc1cc2[nH]c3c(=O)n(Cc4ccccc4F)ncc3c2s1,/,/,/,/,/,-3
Cc1ccc(NS(=O)(=O)c2ccc3oc(=O)ccc3c2)cc1Cl,0%,-1%,/,1µM*,0,-4
O=C1CC(Sc2nnnn2-c2ccccc2)C(=O)N1c1cccc(Cl)c1 (centres undefined),1%,0%,-4%,9%,-1,/
Cc1cc2nc(/C(C#N)=C\c3ccc(-c4ccccc4C(=O)O)o3)[nH]c2cc1C,2%,-1%,/,0%,10,/
O=C(NCC1Cc2cccc(-c3cnccn3)c2O1)c1ccc2c(c1)OCCO2 (centres undefined),0%,/,/,/,/,/
COc1ccccc1C1CN(CC(=O)N[C@H]2CCCCNC2=O)Cc2ccccc2O1 (some centres undefined),0%,/,/,/,/,/
Cc1ccc(F)cc1CNC(=O)c1sc2ncnc(NCC3CCCO3)c2c1C (centres undefined),1%,/,/,/,/,/
Cc1c(C(=O)NCc2nccs2)cnn1-c1ncc2c(n1)-c1ccccc1CC2,2%,/,/,/,/,/
CCc1nc2cc(C(=O)N3CCCN(C=O)CC3)cc(NC(=O)c3ccccc3OC)c2n1C,-1%,/,/,/,/,/
Cc1ccc(-c2cc(-c3ccc(C)o3)nc(N)c2C#N)cc1,-1%,0%,?,?,-1,/
COc1ccc(C(=O)/C=C/C(=O)N(CC(=O)NC2CCCCC2)Cc2ccccc2OC)c(O)c1,-2%,0%,?,?,0,/
Cc1ccc(N(C(=O)c2nsc(Cl)c2Cl)C(C(=O)NC2CCCC2)c2ccc(O)cc2)cc1C (centres undefined),3%,-1%,-1%,2%,-5,/
C[C@@H]1CN(S(=O)(=O)c2c(F)cccc2F)CCN1S(=O)(=O)c1ccc2c(c1)OCCO2,0%,-1%,/,/,-5,?
COc1ccc(CN2CCCC(n3cc(C(=O)NC4CCCC4)nn3)C2)c(O)c1 (centres undefined),3%,/,/,/,/,/
Cc1cc(NC(=O)c2cnn3c(C(F)(F)F)cc(-c4ccccc4)nc23)no1,/,0%,-1%,3.5µM*,0,28
CCOC(=O)[C@@H]1[C@H]2COc3cc(OC)ccc3[C@@H]2N2C(=O)N(c3ccc(C(F)(F)F)cc3)C(=O)[C@@]12C,1%,-1%,/,-3%,0,/
CCOC(=O)c1c(-c2ccccc2)csc1NC(=O)CSc1nnnn1C,6%[38.3 µM],-1%,0%,3.5µM*,3,?
